Data on 20 compounds can be found in the supplement of paper PMC11732987, “Enantioselective OTUD7B fragment discovery through chemoproteomics screening and high-throughput optimisation” (Communications Chemistry, 2025).

Values without a mark were called inactive.

This experiment addresses T1, USP42 (UniProt Q9H9J4).
T1 sequence (whole entry): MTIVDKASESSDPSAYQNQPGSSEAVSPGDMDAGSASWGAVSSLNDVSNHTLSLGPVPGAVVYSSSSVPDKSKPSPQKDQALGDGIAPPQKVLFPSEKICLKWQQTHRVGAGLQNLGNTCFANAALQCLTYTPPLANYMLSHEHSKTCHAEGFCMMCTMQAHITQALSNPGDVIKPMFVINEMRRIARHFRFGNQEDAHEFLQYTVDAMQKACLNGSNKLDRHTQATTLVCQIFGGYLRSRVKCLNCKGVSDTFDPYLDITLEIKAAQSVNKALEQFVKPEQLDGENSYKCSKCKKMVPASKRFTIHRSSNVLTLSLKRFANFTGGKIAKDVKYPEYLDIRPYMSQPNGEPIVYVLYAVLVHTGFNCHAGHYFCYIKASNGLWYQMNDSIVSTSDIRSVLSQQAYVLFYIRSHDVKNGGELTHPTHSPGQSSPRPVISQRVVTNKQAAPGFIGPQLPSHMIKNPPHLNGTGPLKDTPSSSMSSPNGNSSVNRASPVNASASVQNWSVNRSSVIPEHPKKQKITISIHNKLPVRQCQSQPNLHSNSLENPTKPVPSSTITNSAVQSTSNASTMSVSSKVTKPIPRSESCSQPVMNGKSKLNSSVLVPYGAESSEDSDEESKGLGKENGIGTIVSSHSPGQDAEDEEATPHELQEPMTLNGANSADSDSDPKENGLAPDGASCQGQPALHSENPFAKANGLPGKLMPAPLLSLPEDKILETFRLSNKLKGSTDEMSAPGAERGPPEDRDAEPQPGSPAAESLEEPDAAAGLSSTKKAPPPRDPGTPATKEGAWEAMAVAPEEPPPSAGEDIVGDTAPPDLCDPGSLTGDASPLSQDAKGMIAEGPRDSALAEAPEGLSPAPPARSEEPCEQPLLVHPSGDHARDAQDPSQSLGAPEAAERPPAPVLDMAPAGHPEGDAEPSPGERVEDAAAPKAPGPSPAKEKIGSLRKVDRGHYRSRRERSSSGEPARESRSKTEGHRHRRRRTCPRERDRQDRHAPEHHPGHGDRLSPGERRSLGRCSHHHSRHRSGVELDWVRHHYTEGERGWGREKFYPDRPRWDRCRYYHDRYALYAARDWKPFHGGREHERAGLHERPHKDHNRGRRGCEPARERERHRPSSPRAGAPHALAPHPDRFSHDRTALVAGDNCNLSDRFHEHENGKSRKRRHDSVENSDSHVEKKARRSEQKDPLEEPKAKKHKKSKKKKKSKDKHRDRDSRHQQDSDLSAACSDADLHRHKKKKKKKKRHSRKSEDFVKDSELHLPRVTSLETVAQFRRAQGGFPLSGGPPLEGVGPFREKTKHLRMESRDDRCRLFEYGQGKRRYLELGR
As to the kind of experiment: log2 ratio of Biotin-Ahx-Ub-VS probe labelling (fragment/DMSO); higher = less target engagement (more negative = stronger competition), active = hit call of the paper (q ≤ 0.05, log2 ratio ≤ -1). The conditions noted are these: compound concentration: 200 uM; treatment time: 3 h. An outline of the steps: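 Labelled DUBs were enriched with NeutrAvidin, digested with LysC and trypsin, and run by diaPASEF LC-MS/MS. The labelling used Biotin-Ahx-Ub-VS at 0.5 µM final for 1 h on HEK293T lysate (495 µg per sample) previously treated in triplicate with fragment at 200 µM or vehicle for 3 h. Values are average log2 fragment/vehicle ratios by unpaired t-test on global-median-normalised Spectronaut quantities of proteins with ≥2 unique peptides.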
As for `CNC(=O)C1CCN(C(=O)CCl)CC1`, the “log2 ratio of Biotin-Ahx-Ub-VS probe labelling” value (from here on “log2 ratio”) was 0.308.

Regarding `O=C(CCl)Nc1cccc(NC(=O)c2ccccc2)c1`, the “log2 ratio” value is 0.808.

Consider `Cc1ccc(N2CCC(NC(=O)CCl)C2=O)cc1` (stereo not given), for which the “log2 ratio” value is -0.0605.

With `Cc1cccc(C(CNC(=O)CCl)N2CCOCC2)c1.Cl` (stereo not given), the “log2 ratio” value is -0.208.

On to `O=C(CCl)N1CCC(C(O)c2ccc(F)cc2)CC1` (stereo not given), for which the “log2 ratio” value was 0.365.

As to `Cc1ccccc1C1(CNC(=O)CCl)CCOCC1`, the “log2 ratio” value is -0.0942.

As for `CC(O)CC1CCN(C(=O)CCl)CC1` (stereo not given), the “log2 ratio” value is 0.406.

Turning to `COc1cc(Cl)c(C)cc1NC(=O)CCl`, the “log2 ratio” value was -0.591.

For `Cl.O=C(CCl)NCCN1CCc2ccccc21`, the “log2 ratio” value is -0.219.

On to `CN(C)S(=O)(=O)c1ccccc1CNC(=O)CCl`, for which the “log2 ratio” value was 0.185.

Turning to `CN1c2ccccc2C(NC(=O)CCl)CS1(=O)=O` (stereo not given), the “log2 ratio” value is -0.0975.

Take `CNC(=O)Cn1cc(NC(=O)CCl)cn1`: the “log2 ratio” value is -0.595.

Consider `Cc1ccc(N(CCC#N)C(=O)CCl)cc1C`, for which the “log2 ratio” value was -0.126.

On to `Cc1cccc(N2CCC(NC(=O)CCl)C2=O)c1` (stereo not given), for which the “log2 ratio” value is -0.395.

`Cc1ccc(CC(NC(=O)CCl)c2ccccn2)cc1.Cl` (stereo not given): the “log2 ratio” value was -0.109.

`O=C(CCl)N[C@H]1CCS(=O)(=O)c2ccccc21`: the “log2 ratio” value is 0.186.

Consider `O=C(CCl)N1CCC(c2noc3cc(F)ccc23)CC1`, for which the “log2 ratio” value is 0.542.

`C/C(=C\CNC(=O)CCl)c1cnn(C)c1.Cl`: the “log2 ratio” value is 0.377.

Regarding `CN(C)C(=O)c1ccc(CNC(=O)CCl)cc1`, the “log2 ratio” value is -0.0843.

Regarding `Cc1nc(CNC(=O)CCl)c2ccccn12.Cl`, the “log2 ratio” value was 0.298.
